Data as given in PubChem BioAssay (NCATS).
Inconclusive results are not listed. The source made the active and inactive calls. Calls follow the shape of the dose curve; as a rule, active = well fitted curve in the direction sought with a large enough effect; inconclusive = small, poorly fitted or top-dose-only effect, or another doubt; inactive = no such curve, though single readings can be large; an effect the other way counts as inactive or inconclusive.

How the values were obtained:
[1] = target: Glutaminase kidney isoform, mitochondrial (Homo sapiens) (UniProt O94925); assay: qHTS for Inhibitors of Glutaminase (GLS): LOPAC Validation (AID 624146); also: nearly all actives have a fitted effect of over 60% in size; also: potency is read from the fitted curve at half-maximal effect
Procedure, shortened: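 Enzyme dispensed in phosphate buffer (45 mM, pH 8.2, 0.02% Tween-20), compounds pinned in, then 1 mM L-glutamine solution and the glutamate oxidase–HRP–Amplex Red mix added; fluorescence read immediately and again after 30 min at room temperature.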

[2] = qHTS of Trypanosoma Brucei Inhibitors: LOPAC Validation (AID 624147)
Procedure, shortened: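 Screened from lowest to highest concentration, compounds were pinned into TbPYK/substrate mixtures, and ADP (130 uM final) was added. Plates sat at room temperature for 45 min prior to Kinase-Glo Plus detection by luminescence.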

[3] = target: Glucagon-like peptide 1 receptor (Homo sapiens) (UniProt P43220); assay: qHTS of GLP-1 Receptor Agonists: LOPAC Validation (AID 624148);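 also: higher luminescence signal means agonism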
Procedure, shortened: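 HEK293 cells stably co-expressing a cAMP-responsive luciferase reporter and a hypersensitive GLP-1R were plated 12 h at 37 °C and exposed to compounds for 4-6 hr at 37 °C, 5% CO2. Luminescence was read 12 min after adding detection reagent.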

[4] = qHTS of Nrf2 Activators: LOPAC Validation (AID 624149)
Procedure, shortened: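 ARE reporter activation measured in AREc32 firefly luciferase cells after 24 hr compound exposure; Steady-Glo luminescence.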

[5] = HTS Assay for Allosteric Antagonists of the Human D2 Dopamine Receptor: Hit Validation in HTRF (AID 624455);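 also: stable D1 dopamine receptor cell line scored for blocking the D1 response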
Procedure, shortened: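 Signal from an HTRF read-out in D1-expressing stable cells gave hit activity as inhibition of the D1 response.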

[6] = target: Arylsulfatase A (Homo sapiens) (UniProt P15289); assay: qHTS screen for enhancers of Arylsulfatase A (ASA1): LOPAC Validation Assay (AID 720538); also: potency is read from the fitted curve at half-maximal effect
Procedure, shortened: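 SV40-transformed fibroblasts from an MLD patient (ASA-I179S) were treated with compound for 48 h at 37 C. They were then lysed with 0.5 mM pNCS substrate (final) for 14 h at room temperature and stopped with NaOH; signal read by fluorescence (Ex 525/Em 598 nm), with increase denoting enhanced activity.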

[7] = qHTS for compounds that reverse cellular toxicity of Amyloid beta (A-beta) peptide in yeast: LOPAC Validation Assay (AID 720559)
Procedure, shortened: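 Yeast expressing toxic A-beta grown with pinned compounds at 30 C for 48 hr. Growth measured as absorbance at 600 nm; data normalized to DMSO and to an equimolar FeCl3/clioquinol mixture as positive control.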

[8] = qHTS for Activators of Parkin Expression: LOPAC Validation Assay (NLuc Reporter) (AID 720572)
Procedure, shortened: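 Neuronal line stably carrying a FLuc/NLuc coincidence reporter under the Parkin promoter, seeded 24 h, then dosed in 7-point series for 24 h at 37 C. NLuc luminescence read after FLuc; normalized to DMSO and positive control (100%).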

[9] = qHTS for Activators of Parkin Expression: LOPAC Validation Assay (FLuc Reporter) (AID 720573)
Procedure, shortened: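 Neuronal cell line stably expressing FLuc/NLuc coincidence reporter under the Parkin promoter, 1,500 cells/well, dosed 24 h after seeding in 7-point series for 24 h at 37 C. FLuc luminescence read; normalized to DMSO and positive control (100%).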

Measured: Potency

Glutaminase kidney isoform, mitochondrial (Homo sapiens), sequence (O94925 whole entry, looked up, canonical isoform): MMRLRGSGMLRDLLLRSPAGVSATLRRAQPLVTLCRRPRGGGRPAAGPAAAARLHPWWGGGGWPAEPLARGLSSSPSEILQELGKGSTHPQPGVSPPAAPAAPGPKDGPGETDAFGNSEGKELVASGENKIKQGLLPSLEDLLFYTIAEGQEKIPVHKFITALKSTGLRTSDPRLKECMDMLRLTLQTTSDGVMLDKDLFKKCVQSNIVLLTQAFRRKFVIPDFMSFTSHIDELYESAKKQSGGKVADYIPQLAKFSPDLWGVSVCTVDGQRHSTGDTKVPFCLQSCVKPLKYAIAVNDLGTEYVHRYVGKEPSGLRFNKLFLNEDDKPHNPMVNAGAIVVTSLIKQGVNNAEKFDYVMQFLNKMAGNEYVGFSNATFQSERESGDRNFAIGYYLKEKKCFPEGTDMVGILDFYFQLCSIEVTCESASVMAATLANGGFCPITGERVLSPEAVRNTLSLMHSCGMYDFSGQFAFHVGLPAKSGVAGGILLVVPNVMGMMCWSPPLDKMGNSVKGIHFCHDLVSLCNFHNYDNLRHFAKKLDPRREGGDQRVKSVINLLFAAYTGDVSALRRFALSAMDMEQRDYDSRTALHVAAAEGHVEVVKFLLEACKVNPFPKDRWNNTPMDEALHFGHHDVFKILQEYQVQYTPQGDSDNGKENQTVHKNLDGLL
Glucagon-like peptide 1 receptor (Homo sapiens), sequence (P43220 whole entry, looked up): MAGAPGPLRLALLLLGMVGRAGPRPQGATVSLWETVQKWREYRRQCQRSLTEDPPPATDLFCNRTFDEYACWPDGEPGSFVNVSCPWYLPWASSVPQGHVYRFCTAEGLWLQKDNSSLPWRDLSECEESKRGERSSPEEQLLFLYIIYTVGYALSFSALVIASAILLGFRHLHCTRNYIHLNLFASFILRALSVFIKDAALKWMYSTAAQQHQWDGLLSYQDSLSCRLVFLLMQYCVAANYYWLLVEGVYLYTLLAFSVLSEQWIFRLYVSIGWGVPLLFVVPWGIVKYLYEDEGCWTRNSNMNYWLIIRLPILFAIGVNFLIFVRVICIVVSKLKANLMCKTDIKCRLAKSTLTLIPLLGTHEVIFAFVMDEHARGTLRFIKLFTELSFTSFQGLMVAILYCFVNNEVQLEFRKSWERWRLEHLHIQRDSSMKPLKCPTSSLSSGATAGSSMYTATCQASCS
Arylsulfatase A (Homo sapiens), sequence (P15289 whole entry, looked up): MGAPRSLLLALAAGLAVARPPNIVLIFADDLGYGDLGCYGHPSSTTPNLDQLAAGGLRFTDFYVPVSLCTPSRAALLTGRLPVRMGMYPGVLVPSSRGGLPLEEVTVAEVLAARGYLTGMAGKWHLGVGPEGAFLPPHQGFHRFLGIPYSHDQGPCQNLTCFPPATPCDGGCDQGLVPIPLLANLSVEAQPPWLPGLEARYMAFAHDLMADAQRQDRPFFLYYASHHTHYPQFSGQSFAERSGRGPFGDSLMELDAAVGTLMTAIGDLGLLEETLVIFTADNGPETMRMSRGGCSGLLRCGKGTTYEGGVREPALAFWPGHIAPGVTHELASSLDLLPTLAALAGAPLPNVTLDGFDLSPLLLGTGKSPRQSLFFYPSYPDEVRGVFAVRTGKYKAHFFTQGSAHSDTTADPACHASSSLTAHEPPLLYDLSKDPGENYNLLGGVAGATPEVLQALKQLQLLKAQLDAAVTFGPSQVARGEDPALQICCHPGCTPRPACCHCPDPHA

COc1ccc2c(c1)C13CCCCC1C(C2)N(C)CC3 (centres undefined)
inactive: all assays above

NC(Cc1cc(O)c(O)cc1O)C(=O)O (centres undefined)
active: [6] 16.9 µM
inactive: all other assays above

CN1C2CCC1CC(OC(c1ccccc1)c1ccccc1N)C2 (centres undefined)
inactive: all assays above

C=CCN1CC[C@]23c4c5ccc(O)c4O[C@@H]2/C(=N/N=C2\CC[C@@]4(O)C6Cc7ccc(O)c8c7[C@@]4(CCN6CC=C)[C@@H]2O8)CC[C@@]3(O)C1C5
active: [1] 2 µM
inactive: all other assays above

CN(C(=O)Cc1ccc(Cl)c(Cl)c1)C(CN1CCCC1)c1cccc(OCC(=O)O)c1 (centres undefined)
inactive: all assays above

C[C@@H]1O[C@H](C[N+](C)(C)C)CS1
inactive: all assays above

C#CCN[C@H](C)Cc1ccccc1
inactive: all assays above

NC(CCCCCP(=O)(O)O)C(=O)O (centres undefined)
inactive: all assays above

NC(C(=O)O)c1cc(=O)[nH]o1 (centres undefined)
inactive: all assays above

CN1CC[C@@]2(C)c3cc(O)ccc3N(C)C12 (some centres undefined)
active: [1] 10 µM
inactive: all other assays above

COc1ccc2c(c1O)-c1cccc3c1[C@@H](C2)N(C)CC3
active: [1] 3.55 µM
inactive: all other assays above
